target: T1, Aspartate--tRNA(Asp/Asn) ligase (Mycobacterium tuberculosis (strain ATCC 25618 / H37Rv)) (UniProt P9WFW3); experiment: Assay for Asp RNA synthetase-1 from Mycobacterium tuberculosis; format: functional; design: scale not given: in the data most compounds retested in dose-response had high values; conditions: 30 µM
T1 sequence (whole entry): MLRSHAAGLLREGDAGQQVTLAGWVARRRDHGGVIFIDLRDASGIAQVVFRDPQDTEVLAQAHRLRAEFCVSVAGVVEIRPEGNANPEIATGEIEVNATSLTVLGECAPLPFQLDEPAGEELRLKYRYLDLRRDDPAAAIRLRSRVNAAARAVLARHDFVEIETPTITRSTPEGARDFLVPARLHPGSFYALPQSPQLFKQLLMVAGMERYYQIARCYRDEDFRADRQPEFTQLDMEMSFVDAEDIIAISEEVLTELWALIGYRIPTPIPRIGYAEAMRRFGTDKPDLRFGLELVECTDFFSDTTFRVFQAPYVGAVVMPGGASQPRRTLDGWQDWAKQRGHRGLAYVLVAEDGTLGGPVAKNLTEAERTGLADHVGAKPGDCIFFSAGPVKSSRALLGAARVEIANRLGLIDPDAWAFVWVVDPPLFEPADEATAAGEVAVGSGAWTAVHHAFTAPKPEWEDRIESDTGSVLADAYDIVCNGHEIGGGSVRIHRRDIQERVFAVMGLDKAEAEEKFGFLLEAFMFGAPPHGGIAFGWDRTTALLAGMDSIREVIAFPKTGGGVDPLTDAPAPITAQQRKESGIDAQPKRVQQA

Compound	Percent Effect [%]
Cc1cnn(CC2CCCCN2Cc2cc(C)on2)c1 (stereo not given)	-5.5
CC1CCN(CCCNS(=O)(=O)c2cccc(F)c2)CC1	11.5
Cc1ccc(OC2(C(=O)O)CCN(C(=O)c3nc(C)oc3C)CC2)cn1	-2.19
c1coc(-c2nnc(CN3CCCC(CN4CCCCCC4)C3)o2)c1 (stereo not given)	2.88
CN(CCc1ccccc1)c1cnn(CC(=O)N2CCSCC2)c(=O)c1	8.28
Cc1cc(C(=O)N2CCCCC2c2nc(C)cs2)[nH]n1 (stereo not given)	-5.22
Cc1nc(C)n(CC2CCCN(Cc3nnc(C(C)(C)C)o3)C2)n1 (stereo not given)	1.32
Cc1noc(CN(Cc2ccc3c(c2)OCO3)C2CCCC2)n1	1.87
N#Cc1ccc(CN2CCC(c3ccnn3CCO)CC2)cc1	1.21
Cn1nccc1CNC(=O)Nc1cc(C(F)(F)F)c[nH]c1=O	0.5
CC1CCN(CCNC(=O)c2cncnc2C(C)C)CC1	-2.54
CC(OCC1CC1)C(=O)N1CCCN(c2ncccc2C#N)CC1 (stereo not given)	2.42
CNCC(=O)N1CCCC(c2cccc(Nc3nc(C)cc(C)n3)n2)C1 (stereo not given)	3.29
CC(C)c1cc(CNC(=O)N2CCC(Cc3cnn(C)c3)C2)on1 (stereo not given)	-3.72
O=C(CC1CN(Cc2ccccc2)CCO1)NC1CCCC1 (stereo not given)	-3.53
CCS(=O)(=O)CCNC(=O)c1ccc(-c2ccc(C)cc2)cc1F	7.76
CCc1nc(CC(=O)N2CCCC2Cn2cccn2)cs1 (stereo not given)	0.426
COc1cccc2c1ccn2CCC(=O)N1CCCC(C(=O)O)C1 (stereo not given)	6.53
Cc1cc(NC(=O)CN2CCCC2c2noc(C(C)C)n2)n(C)n1 (stereo not given)	-2.48
CCN(C)c1ncnc2c1CCN(C(=O)c1ccno1)CC2	7.02
